PubChem BioAssay AID1445 (SRMLSC, 2008)
The whole screen tested about 220,000 compounds, of which about 910 (0.41%) were called active. Only a selection was taken, and actives are over-represented in it overall. Measured potencies and affinities stand elsewhere. Values without a mark were called inactive.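 The calls were made as follows: active = primary inhibition above the hit cutoff, then over 50% inhibition at one or more dose response concentrations (cut at about 23% in these data, passing the limit was not always enough); inconclusive = conflicting primary data, or primary hits not chosen for dose response; inactive = low primary inhibition, or under 50% at every dose.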

Target: Aminopeptidase N (Plasmodium falciparum (isolate 3D7)) (UniProt O96935)
Assay: P. falciparum M1AAP inhibitors, biochemical, fluorogenic H-Leu-NHMec substrate, 1536-well (AID 1445);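 also: plate controls were DMSO full reaction for no effect and no enzyme background for full effect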
Details: recombinant M1AAP, H-Leu-NHMec fluorogenic kinetic assay
[1] = at 30 µM, hits give high values unless noted

Aminopeptidase N (Plasmodium falciparum (isolate 3D7)), sequence (O96935 whole entry, looked up): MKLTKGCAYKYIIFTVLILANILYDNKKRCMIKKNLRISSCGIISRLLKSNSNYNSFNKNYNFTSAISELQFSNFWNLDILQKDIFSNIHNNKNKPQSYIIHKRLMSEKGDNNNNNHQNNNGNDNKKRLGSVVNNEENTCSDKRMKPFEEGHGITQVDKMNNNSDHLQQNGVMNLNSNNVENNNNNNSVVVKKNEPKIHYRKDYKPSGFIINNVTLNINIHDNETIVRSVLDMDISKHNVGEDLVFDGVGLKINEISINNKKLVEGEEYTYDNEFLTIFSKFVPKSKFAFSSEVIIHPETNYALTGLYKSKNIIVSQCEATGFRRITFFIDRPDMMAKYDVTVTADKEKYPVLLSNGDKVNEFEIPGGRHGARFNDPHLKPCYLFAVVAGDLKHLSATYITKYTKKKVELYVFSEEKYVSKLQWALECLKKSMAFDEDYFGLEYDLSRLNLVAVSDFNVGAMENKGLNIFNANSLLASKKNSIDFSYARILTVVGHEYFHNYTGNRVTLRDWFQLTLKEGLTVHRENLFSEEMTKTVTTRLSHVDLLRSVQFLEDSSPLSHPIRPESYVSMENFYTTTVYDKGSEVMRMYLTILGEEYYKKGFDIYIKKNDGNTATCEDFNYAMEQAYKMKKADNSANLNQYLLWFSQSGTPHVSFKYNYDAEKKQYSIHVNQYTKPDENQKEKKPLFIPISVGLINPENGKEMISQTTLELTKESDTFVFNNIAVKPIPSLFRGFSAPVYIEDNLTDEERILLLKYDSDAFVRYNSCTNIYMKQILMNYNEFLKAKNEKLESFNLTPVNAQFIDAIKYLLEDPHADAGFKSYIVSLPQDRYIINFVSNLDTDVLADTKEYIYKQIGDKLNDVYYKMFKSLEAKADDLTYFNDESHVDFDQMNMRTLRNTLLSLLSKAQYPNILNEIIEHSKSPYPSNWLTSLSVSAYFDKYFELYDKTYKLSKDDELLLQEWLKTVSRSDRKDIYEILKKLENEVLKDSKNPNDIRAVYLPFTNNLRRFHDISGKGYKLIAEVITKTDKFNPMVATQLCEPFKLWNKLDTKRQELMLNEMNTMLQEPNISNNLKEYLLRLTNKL

With `O=C(CSc1nnc(-c2cc3ccccc3cc2O)n1Cc1ccco1)N1CCc2ccccc2C1` the inhibition [1] was 10.2%.

For `CCN1C(=O)c2cccc3c(S(=O)(=O)Nc4ccccc4)ccc1c23`, the inhibition [1] was 6.99%.

With `CC1=CSC2=NC(=O)/C(=C\c3cccn3-c3ccccc3)C(=N)N12` the inhibition [1] was 5.41%.

With `CCN(CC)C(=O)c1ccc(-c2cccs2)s1` the inhibition [1] was 2.09%.

`CCC1=NN2C(=N)/C(=C\c3cccn3-c3cccc(Cl)c3)C(=O)N=C2S1` was tested, and the inhibition [1] was 7.8%.

`O=C(c1ccc2c(c1)OCO2)C1CCCN(C2CCN(CCc3ccccc3)CC2)C1` (configuration not stated) gave an inhibition [1] of 6.4%.

In the case of `O=C(/C=C\c1ccccc1OC(=O)c1ccccc1F)c1cc2ccccc2o1`, the inhibition [1] is reported as 6.93%.

`O=c1c(=Nc2ccccc2O)c(=O)c2ccccc12` gave an inhibition [1] of -8.18%.

With `CC(/C=N/NC(=O)CNc1n[nH]c(=O)[nH]c1=O)c1ccccc1` (configuration not stated) the inhibition [1] was 3.79%.

For `Cc1cc(C)nc(SCC(=O)N/N=C/c2cccn2-c2ccc(O)cc2)n1`, the inhibition [1] was 8.99%.

`N=C1/C(=C\c2ccc(-c3cc(Cl)cc(Cl)c3)o2)C(=O)N=C2SC=C(c3ccccc3)N12` gave an inhibition [1] of -3.79%.

`O=C1C(C=Nc2ccccc2O)=C(O)c2ccccc21` gave an inhibition [1] of 20.6%.

`Cc1cc(C)n(-c2ccc(C(=O)OCC(=O)c3c(N)n(C)c(=O)n(C)c3=O)cc2)n1` gave an inhibition [1] of 4.93%.

`CCc1cc2c(-n3nc(C)cc3C)ncnc2s1` gave an inhibition [1] of 4.83%.

For `C=CCn1c(=O)c2c(nc3n2CC(C)CN3c2cccc(OC)c2)n(C)c1=O` (configuration not stated), the inhibition [1] was 26.4% (active).

`CCOC(=O)COc1ccc2ccccc2c1/C=C/[N+](=O)[O-]` was tested, and the inhibition [1] was 4.98%.

`COc1ccc(C2OC(=O)C(C)(C)C(=O)C2(C)C)cc1OC` (configuration not stated) was tested, and the inhibition [1] was -0.38%.

With `CC1=CC2=NC(=O)/C(=C\c3cccn3CCOc3cc(C)cc(C)c3)C(=N)N2O1` the inhibition [1] was 4.33%.

With `CC1=C(C#N)C(=O)NC(=O)/C1=C\c1ccc(-c2cc(C)c(C)cc2[N+](=O)[O-])o1` the inhibition [1] was 11.9%.

For `CCCCN(CC)S(=O)(=O)c1ccc2c(c1)CCCN2C(C)=O`, the inhibition [1] was -2.36%.

For `FC(F)(F)c1cc(-c2cccs2)nc2ncnn12`, the inhibition [1] was 14.3%.

`O=C(CCCN1C(=O)/C(=C/c2ccco2)SC1=S)Nc1cccc(C(=O)O)c1` was tested, and the inhibition [1] was 6.76%.

In the case of `Cc1ccccc1NC(=O)CN1C(=O)C2C3CC(C(Br)C3Br)C2C1=O` (configuration not stated), the inhibition [1] is reported as 5.98%.

`O=C(N/N=C/c1cc(Cl)cc(Cl)c1O)c1ccncc1` showed an inhibition [1] of 29.6%.

Compound `CCC(=O)Oc1oc(-c2ccccc2)nc1C=Nc1ccc(C)cc1` has an inhibition [1] of 1.55%.

Work on `Cc1c(N/C=C/C(=O)c2ccc(Cl)cc2)c(=O)n(-c2ccccc2)n1C` yielded an inhibition [1] of 4.02%.

`COc1ccc(NS(=O)(=O)c2cc(NC(=O)c3ccccc3F)ccc2N2CCCC2)cc1` showed an inhibition [1] of 3.17%.

In the case of `Cc1ccc(-c2nc3cc(N)ccc3o2)cc1`, the inhibition [1] is reported as 6.2%.

Work on `O=C(NCCc1nc2ccccc2[nH]1)/C(=C/c1ccc2c(c1)OCO2)NC(=O)c1ccccc1Cl` yielded an inhibition [1] of 4.92%.

Compound `CC(=O)N1CCN(c2ccc(Oc3nnnn3-c3ccccc3)cc2)CC1` has an inhibition [1] of 2.19%.

`Nc1c(C(=O)N2CCCCC2)sc(=S)n1-c1ccccc1` gave an inhibition [1] of 0.35%.

Compound `C=C(C)c1cccc(C(C)(C)NC(=O)Nc2ccc(Cl)cn2)c1` has an inhibition [1] of 6.48%.

For `CCc1cccc(CC)c1NC(=S)NCCc1c(C)[nH]c2ccccc12`, the inhibition [1] was 0.39%.

`COCCCNCCOCCOc1c(OC)cccc1OC` was tested, and the inhibition [1] was -5.39%.

Work on `CCc1c(C)[nH]n(-c2nc(-c3ccccc3)cs2)c1=O` yielded an inhibition [1] of -3.51%.

Compound `COc1cccc(Cn2nnc(C(=O)Nc3cc(C)ccc3OC)c2N)c1` has an inhibition [1] of 7.36%.

Work on `CCC(C)(C)NC(=O)C(c1cccnc1)N(C(=O)c1csnn1)c1ccccc1` (configuration not stated) yielded an inhibition [1] of -0.28%.

For `Cc1onc(-c2c(F)cccc2Cl)c1C(=O)Nc1ccc(S(=O)(=O)Nc2ncccn2)cc1`, the inhibition [1] was 13.8%.

Compound `Cc1ccccc1OCc1nc2ccccc2c(=O)n1NC(=O)c1ccco1` has an inhibition [1] of 22.7%.

`Cc1ccc(S(=O)(=O)Nc2nc(C)c(C(=O)NNS(=O)(=O)c3ccccc3)s2)cc1` gave an inhibition [1] of 3.2%.

Compound `CCc1cccc(CC)c1NC(=O)COC(=O)c1ccc(F)c(S(=O)(=O)N(CC)CC)c1` has an inhibition [1] of 3.7%.

`Cc1ccc(C)c2[nH]c(=O)c(C(c3nnnn3Cc3ccco3)N3CCc4ccccc4C3)cc12` (configuration not stated) was tested, and the inhibition [1] was 24.6% (active).

In the case of `CC(C)C(C)NC(=O)CSc1nc2scc(-c3ccco3)c2c(=O)n1-c1ccccc1` (configuration not stated), the inhibition [1] is reported as 4.78%.

Work on `Cc1ccc(S(=O)(=O)N2CCCC2C(=O)Nn2cnnc2)cc1` (configuration not stated) yielded an inhibition [1] of -0.66%.

Work on `O=C(O)c1ccc(-c2ccccn2)s1` yielded an inhibition [1] of 0.37%.

Compound `CSc1nc(-c2ccccc2)c(C#N)c(=O)[nH]1` has an inhibition [1] of 2.21%.

`Cc1coc2cc3oc(=O)c(Cc4ccccc4)c(C)c3cc12` showed an inhibition [1] of 16.1%.

With `O=C(NN1C(=O)c2cc(Br)ccc2NC1c1cc(Br)cc(Br)c1O)c1ccncc1` (configuration not stated) the inhibition [1] was 15.9%.

Compound `Cc1[nH]c(=O)c(C#N)c2c1CSC(C)(C)C2` has an inhibition [1] of 9.75%.

`CC(=O)Nc1ccc(NS(=O)(=O)c2cc([N+](=O)[O-])ccc2C)cc1` was tested, and the inhibition [1] was 2.22%.

In the case of `COc1ccc(NC(=O)C2CCCN(S(=O)(=O)c3cccc4cccnc34)C2)cc1OC` (configuration not stated), the inhibition [1] is reported as 28.4% (active).

`CCn1c(C)nc2cc(C(=O)NNC(=S)Nc3ccc(Cl)cc3)ccc21` showed an inhibition [1] of -13.2%.

`CCc1cc2c(CN3CCN(CCO)CC3)cc(=O)oc2cc1O` showed an inhibition [1] of 11.5%.

With `Fc1ccc(-c2nc3c(Cl)cc(C(F)(F)F)cn3c2Cl)cc1` the inhibition [1] was -1.92%.

For `CCOC(=O)c1ccc(NC(=O)COc2ccc(S(=O)(=O)N3CCCC3)cc2)cc1`, the inhibition [1] was 10.4%.

With `Brc1ccc(C2Nc3cccc4cccc(c34)N2)s1` the inhibition [1] was 1.05%.

With `CCOP(=O)(OCC)c1nc(Cc2ccccc2)oc1NCc1ccccc1` the inhibition [1] was 1.14%.

With `Cc1cccc(-n2ccnc2SCC(=O)Nc2ccc3c(c2)OCCO3)c1` the inhibition [1] was 3.89%.

`COc1ccc(Nc2nc(C(=O)N(CCO)Cc3ccccc3)cs2)cc1` showed an inhibition [1] of 0.85%.

Work on `Cc1ccc(NC(=O)CC2NCCN(Cc3ccccc3)C2=O)cc1` (configuration not stated) yielded an inhibition [1] of 8.69%.

`Cc1ccc(N(CC(=O)NN=C2CCN(C)CC2)S(=O)(=O)c2ccccc2)c(C)c1` showed an inhibition [1] of -0.06%.

Work on `O=C(Cn1cnc([N+](=O)[O-])n1)N/N=C/c1ccc2ccccc2c1` yielded an inhibition [1] of 10.2%.

Work on `CCOC(=O)N1CCN(c2c(NCCCN(C)c3ccccc3)c(=O)c2=O)CC1` yielded an inhibition [1] of 6.93%.

Work on `CCCc1nnc(NC(=O)Cn2c(=O)oc3ccccc32)s1` yielded an inhibition [1] of -0.7%.

`CCOC(=O)C(CC)/C(C)=N/NC(=O)c1ccc([N+](=O)[O-])cc1` (configuration not stated) gave an inhibition [1] of 2.15%.

With `C=C1CCN([C@H](C(=O)NCc2ccco2)C(C)C)S(=O)(=O)c2ccccc21` the inhibition [1] was 11%.

`COc1ccc(NC(=O)N2CCCC2C(=O)Nc2ccc(C)cc2)cc1` (configuration not stated) gave an inhibition [1] of -3.34%.

In the case of `CC(=O)c1cccc(NC(=O)N2CCCC2C(=O)Nc2cc(C)ccc2C)c1` (configuration not stated), the inhibition [1] is reported as -1.28%.

For `CC1(C)CC(=O)C2=C(C1)N=C1SCCC(=O)N1C2c1cccc([N+](=O)[O-])c1` (configuration not stated), the inhibition [1] was 18%.

`CC(=O)Nc1ccc(S(=O)(=O)Nc2c(C)n(C)n(-c3ccccc3)c2=O)cc1` showed an inhibition [1] of 0.31%.

In the case of `Cc1c(NC(=O)c2ccccc2NS(=O)(=O)c2ccc(Br)cc2)c(=O)n(-c2ccccc2)n1C`, the inhibition [1] is reported as 24.5% (active).

`Cc1c(NC(=O)c2ccccc2NS(=O)(=O)c2ccc(F)cc2)c(=O)n(-c2ccccc2)n1C` gave an inhibition [1] of 20.1%.

With `Cc1ccc(S(=O)(=O)Nc2c(C)n(C)n(-c3ccccc3)c2=O)cc1C(=O)NCc1ccccn1` the inhibition (at 30 µM, hits give high values) was 28.8% (active) and the inhibition (at 100 µM (top of the series)) was 42.4%.

`Cc1c(NS(=O)(=O)c2cccc(C(=O)NCc3ccncc3)c2)c(=O)n(-c2ccccc2)n1C` showed an inhibition [1] of -2.28%.

In the case of `Cc1c(NS(=O)(=O)c2ccc(C(=O)NCc3ccccc3)cc2)c(=O)n(-c2ccccc2)n1C`, the inhibition [1] is reported as 0.49%.

With `CC1=C(CCN2CCN(C(C)C)C(CCO)C2)C(C)(C)CCC1` (configuration not stated) the inhibition [1] was 2.23%.

`CCn1c(Cn2nnc(-c3ccccc3)n2)nnc1SCC(=O)Nc1cccc(C(C)=O)c1` was tested, and the inhibition [1] was 0.07%.

Work on `COc1ccc(/C=N/NC(=O)c2cc(Br)ccc2O)cc1Cn1cc(Cl)cn1` yielded an inhibition [1] of 0.18%.

For `O=c1[nH][nH]c(-c2ccccc2)c1C=Nc1ccc(C(F)(F)F)cc1`, the inhibition [1] was 2.58%.

`CC1=C(C#N)c2nc(N)c(C#N)c(C)c2/C1=C\c1ccc(C)cc1` showed an inhibition [1] of 6.97%.

Compound `CC1=C(C#N)c2nc(N)c(C#N)c(C)c2/C1=C\c1ccc(OCC(=O)O)c(Cl)c1` has an inhibition [1] of 11.5%.

`CSc1ccc(/C=C/c2ccc3cccc(O)c3n2)cc1` gave an inhibition [1] of 8.1%.

For `COC(=O)c1ccc(/C=C/c2ccc3cccc(OC)c3n2)cc1`, the inhibition [1] was 20.2%.

For `O=C(COc1ccc(F)cc1)N(c1ccccn1)C1CCCCC1`, the inhibition [1] was 2.11%.

`COc1ccc(N2C(=O)C3CCCN3C2c2cccc(OC)c2OC)cc1` (configuration not stated) was tested, and the inhibition [1] was 3.05%.

For `CCN(CC)CC(O)Cn1c(-c2ccccc2Cl)nc2ccccc21` (configuration not stated), the inhibition [1] was 3.4%.

`Cc1ccc(CN2CCN(/N=C/c3ccc(C(F)(F)F)cc3)CC2)cc1` gave an inhibition [1] of 5.42%.

Compound `C#CCCOC(=O)N1C2=NC(C(=O)OC)=C(C(=O)OC)[C@@H]3N(Cc4ccccc4)c4ccccc4[C@]23C[C@H]1C(=O)OC` has an inhibition [1] of 8.52%.

`C#CCCOC(=O)N1C2=NC(C(=O)OC)=C(C(=O)OC)[C@@H]3N(C)c4ccccc4[C@]23C[C@H]1C(=O)OC` was tested, and the inhibition [1] was 3.66%.

Compound `COC(C[C@H](O)CC(=O)[C@H](C)OCc1ccccc1)OC` has an inhibition [1] of 1.19%.

`COC(=O)c1sc2nc(-c3ccccc3)c3c(c2c1N)CCCC3` showed an inhibition [1] of 0.85%.
